The record followed here is ChEMBL document CHEMBL1157539, “Thousands of chemical starting points for antimalarial lead identification” (Nature, 2010).

This assay relates to Plasmodium falciparum. Put plainly: GSK_TCMDC: Inhibition of Plasmodium falciparum Dd2 in whole red blood cells, using parasite LDH activity as an index of growth. Test compounds present at 2uM. The class given is functional.
For `O=C(NCCc1cccc(Cl)c1Cl)c1cnc(N2CCN(c3ccncc3)CC2)c(Cl)c1.O=C(O)C(F)(F)F`, the Inhibition is on record as 99%.
With `CCCCNc1cc(C)nc(NCc2ccccc2)n1` the figure was 37%; with `O=C(Cc1cccc(O)c1)Nc1ccc(-c2cccc(-c3nc4cc(C(F)(F)F)ccc4[nH]3)c2)cc1`, 1%; with `CCOC(=O)c1ccc(NC(=O)N[C@@H](Cc2ccccc2)C(=O)NC2CCN(Cc3ccc(OCCCN(C)C)cc3)C2)cc1` (stereo not given in full), 8%.
On to `Cc1nc(-c2ccc(-c3ccc(C(=O)Nc4ccc(-n5ccnc5)c(N5CCN(C)CC5)c4)cc3)c(C)c2)no1`, for which the Inhibition turned out to be 100%.
`O=C1OC(c2ccccc2)(c2ccccc2)CN1C1CCN(Cc2ccc(O)c(Cl)c2)C1` (stereo not given) came in with an Inhibition of 93%.
With `CC1CN(c2cnn(Cc3ccc(NC(=O)Nc4ccc(F)cc4[N+](=O)[O-])cc3)c(=O)c2Cl)CC(C)N1.O=C(O)C(F)(F)F` (stereo not given) the figure was 10%; with `Cc1nc(-c2cccc(Nc3nccc(NCC(O)c4ccccc4C(F)(F)F)n3)c2)cs1` (stereo not given), 50%.
In turn, `N#CC(c1ccc(Cl)cc1)c1ccc2c(C(F)(F)F)cc(C(F)(F)F)nc2n1` (stereo not given) gave an Inhibition of 54%.
Turning to `Cc1nnsc1C(=O)Nc1ccc(-c2cccc(-c3nc4cc(C(F)(F)F)ccc4[nH]3)c2)cc1`, the Inhibition is recorded as 36%.
`CCOc1cc(C(=O)NCCN(CC)c2cccc(C)c2)ccc1-c1nc2cc(Cl)ccc2[nH]1` had an Inhibition of 80%.
With `CCOc1cc(C(=O)Nc2cccnc2)cc(Br)c1OCCC(C)C` the figure was 51%.
Molecule `Cc1ccc(O)cc1Nc1ccnc2cc(-c3csc(CNCCN4CCOCC4)n3)ccc12` had an Inhibition of 99%.
With `CN1CCCC(CN2CCN(Cc3cccc(-c4ccc(-c5nc6ccccc6[nH]5)cc4)c3)CC2)C1.O=C(O)C(F)(F)F` (stereo not given) the figure was 100%.
On to `COc1cc(C(=O)NC2CC(C)(C)NC(C)(C)C2)ccc1-c1cc2cc(Cl)c(Cl)cc2[nH]1.O=C(O)C(F)(F)F`, for which the Inhibition was determined as 31%.
In the case of `O=C(Nc1ccc2c(c1)CCC2)c1nc(N2CCN(c3ccncc3)CC2)ccc1Cl.O=C(O)C(F)(F)F`, the Inhibition was found to be 97%.
Take `COc1ccc(Br)cc1C1Nc2ccc3ccccc3c2C2=C1C(=O)CC(c1ccccc1)C2` (stereo not given): the Inhibition was determined as 96%.
`Cn1ccnc1CNC(=O)c1ccc(-c2ccc(-c3nc4cc(C(F)(F)F)ccc4[nH]3)s2)cc1` came in with an Inhibition of 43%.
The molecule `Cc1cccc(C)c1/N=C1\NC(=S)N(c2cccc(Cl)c2)C12CCC(C(C)(C)C)CC2` (stereo not given) had an Inhibition of 53%.
The molecule `CS(=O)(=O)Nc1ccc2[nH]cc(C3CCN(CC(O)C4CCN(C(=O)/C=C/c5ccc(Cl)c(Cl)c5)CC4)CC3)c2c1.O=C(O)C(F)(F)F` (stereo not given) registered an Inhibition of 0%.
With `O=C(/C=C/c1cccc(OC(F)(F)F)c1)NCCCCCN1CCC(c2c[nH]c3ccccc23)CC1` the figure was 13%; with `OC(CNCc1ccccc1)c1cc(OCc2ccccc2)cc(OCc2ccccc2)c1` (stereo not given), 76%; with `Cn1nc(C(F)(F)F)c(-c2ccc(F)cc2)c1NC(=O)Nc1ccc(F)cc1F`, 98%.
`O=C(Nc1ccc(Cn2ncc(N3CCCNCC3)c(Cl)c2=O)cc1)Nc1cccc(C(F)(F)F)c1.O=C(O)C(F)(F)F` showed an Inhibition of 30%.
`CN1CCN(CC(=O)Nc2cccc(-c3cccc(-c4nc5cc(C(F)(F)F)ccc5[nH]4)c3)c2)CC1`: the Inhibition came out at 98%.
Regarding `CN1CCC(COc2ccc(CN3CCC(NC(=O)c4cccc(Cl)c4)CC3)cc2)CC1.O=C(O)C(F)(F)F`, the Inhibition came to 13%.
`CCCCCCc1cc(Oc2c(I)cc(C[C@H](N)C(=O)O)cc2I)ccc1O` showed an Inhibition of 0%.
Consider `COc1ccc(OCC(=O)Nc2cc(-c3nc4ccccc4[nH]3)ccc2Cl)cc1`, for which the Inhibition was 33%.
For the molecule `CC[C@H](C)CNC(=O)c1cncc(-c2ccc(CNC3Cc4ccccc4C3)cc2)c1.O=C(O)C(F)(F)F`, the Inhibition is on record as 95%.
Molecule `Cc1cc(N2CCCC2)nc(Nc2ccc(NC(=O)CC(C)C)cc2)n1` yielded an Inhibition of 53%.
In turn, `O=C(O)C(F)(F)F.O=S(=O)(NC1CCN(c2ccnc3ccccc23)C1)c1ccc(OC(F)(F)F)cc1` (stereo not given) returned an Inhibition of 0%.
`O=C1NC(=O)C(c2cccc(NC(=O)c3ccncc3)c2)=C1c1ccccc1` yielded an Inhibition of 0%.
`Cc1nc2ccccc2n1C1CC2CCC(C1)N2CCCC1(c2ccccc2)CCN(C(=O)OCc2ccccc2)CC1.O=CO` (stereo not given) yielded an Inhibition of 29%.
Regarding `Cc1cc(-c2cccc(CNCc3ccccc3)c2)ccc1S(=O)(=O)NCCN1CCCC1.O=C(O)C(F)(F)F`, the Inhibition came to 58%.
`O=C(Nc1ccc2c(c1)CCN2C1CCN(Cc2ccc(F)cc2Cl)C1)c1ccco1` (stereo not given) displayed an Inhibition of 96%.
As to `O=C(CCN1CCCCC1)Nc1ccc(Nc2nccc(NCC(O)c3ccccc3)n2)cc1` (stereo not given), the Inhibition is recorded as 60%.
With `C[C@@H](Oc1cc(-n2cnc3ccc(OCC4CCN(S(C)(=O)=O)CC4)cc32)sc1C(N)=O)c1ccccc1C(F)(F)F` the figure was 50%; with `COc1nc2c(N3CCN(CCNCc4ccc5c(n4)NC(=O)CS5)CC3)ccnc2cc1F`, 96%; with `CC(C)C[C@H]1c2[nH]c3ccc(Cl)cc3c2CCN1C(=O)CCc1ccccc1`, 81%.
As for `Cl.c1ccc2c(Nc3ccc(OCCOCCOc4ccc(Nc5c6ccccc6nc6ccccc56)cc4)cc3)c3ccccc3nc2c1`, the Inhibition is 97%.
